# Bioassay records from PubChem BioAssay.
# In the library only some 2.4% were active in any assay of this set; here they are far more common.
# Cruzain Triton – qHTS Assay for Promiscuous and Specific Inhibitors of Cruzain (with detergent). Cruzipain (Trypanosoma cruzi), P25779. Potency, µM, actives largely listed as inhibitors. actives 0.43% (n = 200,000). AID 1478, 2009. purified cruzain, Z-FR-AMC fluorescence, 0.01% Triton; also: nearly all actives have a fitted effect of over 40% in size
# Target sequence (P25779 123-467 limits assumed): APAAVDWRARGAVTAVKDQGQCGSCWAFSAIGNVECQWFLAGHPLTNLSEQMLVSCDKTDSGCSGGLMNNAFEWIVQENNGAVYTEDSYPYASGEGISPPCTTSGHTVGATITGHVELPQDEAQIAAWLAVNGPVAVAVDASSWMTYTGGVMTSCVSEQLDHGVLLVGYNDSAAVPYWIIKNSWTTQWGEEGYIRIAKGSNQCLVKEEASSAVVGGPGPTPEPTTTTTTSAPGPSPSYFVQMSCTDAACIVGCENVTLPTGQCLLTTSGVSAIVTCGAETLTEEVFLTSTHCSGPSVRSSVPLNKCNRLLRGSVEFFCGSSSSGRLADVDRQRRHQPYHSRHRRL
#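 Z-FR-AMC hydrolysis (2 uM substrate) by cruzain (1.5 nM) monitored kinetically at ex 360/em 450 nm after 15 min room-temperature compound exposure; 0.01% Triton X-100, pH 5.5, 5 mM DTT.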
# Cruzain inh noDet – qHTS Assay for Promiscuous and Specific Inhibitors of Cruzain (without detergent) | Cruzipain (Trypanosoma cruzi), P25779 | purified cruzain, Z-FR-AMC fluorescence, no detergent | Potency, µM, most hits filed as inhibitors | actives 2.3% (n = 200,000) | AID 1476, 2009; also: nearly all actives have a fitted effect of over 40% in size
#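 Purified cruzain at 1.5 nM, pre-incubated 15 min with compound at room temperature in 100 mM sodium acetate pH 5.5, 5 mM DTT, 0.00005% Triton X-100. Reaction started with 2 uM Z-FR-AMC; AMC fluorescence increase over 60 s gives rate.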
# Papain inh – qHTS Assay for Inhibitors of Papain: Counterscreen for Cruzain Assay | shares compounds with Cruzain Triton | purified papain, Z-FR-AMC fluorescence cleavage | Potency, µM, hits mostly inhibitors | actives 41% (n = 410); also: nearly all actives have a fitted effect of over 35% in size
# Hits are given with their value; n = inactive; u = inconclusive; x = no result shown. Calls follow the shape of the dose curve; as a rule, active = well fitted curve in the direction sought with a large enough effect; inconclusive = small, poorly fitted or top-dose-only effect, or another doubt; inactive = no such curve, though single readings can be large; an effect the other way counts as inactive or inconclusive.
SMILES,Cruzain Triton,Cruzain inh noDet,Papain inh
Cc1cc(C(=O)COC(=O)C2=COCCO2)c(C)n1-c1ccc2c(c1)OCO2,n,n,x
O=C(COC(=O)CNS(=O)(=O)c1ccc(F)c(F)c1F)Nc1ccc(OC(F)F)cc1,22µM,u,n
CCCCNC(=O)c1cc(-c2ccc(OC)cc2)nc2n[nH]c(-c3cccc([N+](=O)[O-])c3)c12,n,n,x
N#Cc1nc(Nc2cccc(-c3ccccc3)c2)nc(NC2CCCC2)n1,x,x,2.5µM
O=C(Cn1c2ccccc2c(=O)c2ccccc21)Nc1cccc(F)c1,0.79µM,n,n
COc1cc(NC(=O)Cn2nc(C(F)(F)F)c3c2CCC3)cc(OC)c1OC,n,u,x
CC(C)C[C@H](N)c1nnc(S(=O)(=O)Cc2ccc(F)cc2)o1,13µM,13µM,n
CCOC(=O)c1c(S(=O)(=O)N2CCC(C(=O)NCc3ccccc3Cl)CC2)c(C)n(C)c1C,n,u,x
CCOC(=O)c1cc2c(=O)n3ccccc3nc2n(Cc2ccco2)c1=NC(=O)c1cccnc1,16µM,n,n
N#Cc1nc(Nc2ccc3ccccc3c2)nc(NC2CCCC2)n1,x,x,2µM
Cc1ccc(C2C3=C(CCCC3=O)Nc3[nH]c(=S)[nH]c(=O)c32)cc1 (stereo not given),n,n,x
O=C(c1ccco1)N1CCN(c2ncnc3c2[nH]c2ccc(Cl)cc23)CC1,14µM,u,n
COc1ccc(-c2nnc(NC(=O)c3ccc(S(=O)(=O)N4CCCc5ccccc54)cc3)o2)cc1,n,n,n
CC(=O)OC1CC2C(C)(C)C(=O)[C@@H]3OC3[C@@]2(C)C2CC[C@]3(C)C(=CC(=O)OC3c3ccoc3)[C@]12C (stereo not given in full),n,n,x
Oc1ccc2ccccc2c1/C=N/Nc1ccccc1,n,n,x
O=C(CSCc1cnn(-c2ccccc2)c1-n1cccc1)Nc1ccc(F)cc1F,n,n,x
CC(C)CC(=O)OC1C(N2CCOCC2)c2c(ccc(/C=C/C(=O)N3CCOCC3)c2O)OC1(C)C (stereo not given),n,u,14µM
CC(C)(C)C1CCc2c(sc(NC(=O)c3ccco3)c2C(N)=O)C1 (stereo not given),n,n,x
CCOc1ccc(NC(=O)c2ccc(CNc3c(NC4CCCCC4)c(=O)c3=O)cc2)cc1,n,4µM,n
COc1ccc(Nc2nc(C#N)nc(NC3CCCC3)n2)cc1,x,x,0.56µM
O=[N+]([O-])c1cc(S(=O)(=O)Nc2cccc(C(F)(F)F)c2)ccc1-n1nnc2ccccc21,4µM,10µM,28µM
CC(C)NC(=O)COC(=O)CNC(=O)C1CCCCC1,x,x,n
O=C(Nc1ccc(F)cc1)c1ccc(-n2cnnc2)cc1,n,n,x
CCn1c(CN2CCN(C)CC2)nc2cc(NC(=O)c3cc(OC)c(OC)c(OC)c3)ccc21,n,n,x
Cc1ccc(Cl)cc1N1CCN(C(=O)COc2cc(=O)n(C)c3ccccc23)CC1,n,u,x
SMILES,Cruzain Triton,Cruzain inh noDet,Papain inh
O=C(c1ccc2c(c1)N(Cc1cccc(Cl)c1)C(=O)c1ccccc1S2=O)N1CCC(Cc2ccccc2)CC1 (stereo not given),n,n,x
COC(=O)c1ccc(C(NC(=O)OCc2ccccc2)/C(=C/[C@@H](C)C(=O)NCc2ccc(S(C)(=O)=O)cc2)c2cccnc2)cc1 (stereo not given in full),n,u,x
O=C(NCCc1nc2ccccc2n1CCOc1cccc2ccccc12)C1CCCCC1,x,x,n
COc1ccc2cc3cc(C(=O)NCc4ccc5c(c4)OCO5)oc3nc2c1,n,n,x
CC(C)CCNC(=O)Cn1c(SCc2cccc(F)c2)nc2ccncc21,x,x,n
CCN(CC)S(=O)(=O)c1cccc(C(=O)Nc2cc3oc4ccccc4c3cc2OC)c1,n,u,x
Cc1ccc(CN(Cc2ccco2)C(=O)c2oc3ccc(C)cc3c2C)cc1,n,u,x
N=C(N)SCCc1ccncc1,n,n,x
CCOc1cccc(C2c3[nH]c4ccccc4c3CCN2C(=O)CSCc2ccc(F)cc2)c1 (stereo not given),n,n,x
O=C(NC(=S)Nc1nc(-c2cccc3ccccc23)cs1)c1cc2ccccc2o1,n,2.5µM,n
Cc1ccccc1OCCn1c(CCNC(=O)C2CCCCC2)nc2ccccc21,1.4µM,n,n
CN(C)CCCNS(=O)(=O)c1ccc(N2CCC(c3ccc(Cl)cc3)=N2)cc1,32µM,u,28µM
CCc1ccc(C(=O)c2cn(CC(=O)Nc3ccc(F)cc3)c3ccc(F)cc3c2=O)cc1,n,n,x
O=C(CNC(=O)C1CCCCC1)OCCOc1ccccc1,x,x,n
CCOc1ccc(CCNC(=O)C2CCN(Cc3nc(-c4ccc(OC)c(OC)c4)oc3C)CC2)cc1OCC,n,n,x
COc1ccc(OCCn2cc(/C=N/NC(=O)c3ccncc3)c3ccccc32)cc1,n,u,x
O=c1[nH]c2ccccc2nc1C(Cl)c1ccccc1 (stereo not given),n,n,x
COc1ccc(/C=N/NC(=O)c2ccc(Br)cc2)cc1Cn1cc(Cl)cn1,n,u,n
O=C(NCCc1nc2ccccc2n1CCCOc1ccccc1Cl)C1CCCCC1,x,x,n
CCCCCNc1nc2c(-c3ccccc3)nnn2c2ccccc12,n,n,x
Cc1ccc(NC(c2nnc(-c3ccccc3)o2)c2ccccc2F)c([N+](=O)[O-])c1 (stereo not given),n,n,x
COCCNC(=O)c1nn(-c2ccc(C)cc2)c(=O)c2c1c1ccccc1n2C,n,n,x
O=C1CC(c2nc3ccccc3[nH]2)CN1c1cccc(Cl)c1 (stereo not given),n,n,x
